# From PubChem BioAssay AID729 (The Scripps Research Institute Molecular Screening Center, 2007)
# Out of some 97,000 compounds screened, about 450 (0.46%) were called active. No stated cut-off is given here; in the data, active means activation above about 16%; inactive means the rest. This excerpt belongs to a sample that is enriched for actives.
# Target: Sphingosine 1-phosphate receptor 2 (Homo sapiens) (UniProt O95136)
# Assay: activation of human S1P2 receptor – cell-based, primary screen (AID 729);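 further: 0% = vehicle low control and 100% = maximal reference agonist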
# Conditions: S1P2-expressing cell line, agonist reporter read-out; at 4.5 µM; hits give high values
# Sequence of Sphingosine 1-phosphate receptor 2 (Homo sapiens) (O95136 whole entry, looked up): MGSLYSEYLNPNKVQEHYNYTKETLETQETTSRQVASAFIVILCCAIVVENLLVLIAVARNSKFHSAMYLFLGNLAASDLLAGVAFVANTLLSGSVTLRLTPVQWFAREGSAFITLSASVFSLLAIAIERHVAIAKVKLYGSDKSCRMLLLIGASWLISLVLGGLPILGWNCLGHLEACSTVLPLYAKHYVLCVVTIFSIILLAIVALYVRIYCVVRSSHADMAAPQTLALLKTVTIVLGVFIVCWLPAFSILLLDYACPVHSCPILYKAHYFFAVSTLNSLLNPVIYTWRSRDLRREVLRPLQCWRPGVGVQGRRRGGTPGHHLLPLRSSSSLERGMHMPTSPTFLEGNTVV
row,SMILES,activation
1,CCOC(=O)c1c(N)n(CCN2CCOCC2)c2nc3ccccc3nc12,-0.82% (inactive)
2,CCOC(=O)c1c(N)n(Cc2ccccc2)c2nc3ccccc3nc12,1.34% (inactive)
3,OC(Cn1c2ccccc2c2ccccc21)C[n+]1ccccc1 (stereo not given),-10.8% (inactive)
4,COc1cc(Cn2c(N)c(C(=O)NCc3ccco3)c3nc4ccccc4nc32)cc(OC)c1OC,28.7% (active)
5,O=c1c2ccccc2nc(-c2ccc(Cl)cc2Cl)n1-c1ccncc1,-3.53% (inactive)
